Laboratory results taken from PubChem BioAssay (EPA / NIEHS).
Where “and” joins values, the source holds several entries; their conditions need not be identical. Equal entries are not always repeated. Records with an inconclusive call do not appear. The source holds several records for some structures; these can differ, active in one and inactive in another. Calls of active or inactive are those of the source. The calls were made as follows, unless noted: active = hit-call score of the fitted dose curve at least 0.9, where 1 is the maximum; inactive = score below 0.9.

Experiments:
[1] = read-out: E-selectin (Homo sapiens) (UniProt P16581); test: BSK_SAg_Eselectin: BioMAP Diversity Plus: SAg Assay for Eselectin Biomarker Activity (AID 2283091); settings: primary human HUVEC with PBMC; actives raise or lower the signal
How it was run: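 Co-culture: HUVEC + PBMC. Dose compound; 24 h. ELISA for E-selectin. Bidirectional fit vs DMSO.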

[2] = BSK_SAg_PBMCCytotoxicity: PBMC Cytotoxicity Assessment in the BioMAP Diversity Plus: SAg Assay (AID 2283093); settings: primary human HUVEC with PBMC;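 also: PBMC viability measured as Alamar Blue reduction fluorescence at 546/580 nm; fitted both ways against DMSO so a hit may be loss or gain of signal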;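 as to AC50: PBMC superantigen activated with SEB plus TSST-1 one hour after compound addition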
How it was run: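 Alamar Blue reduction (6 h, ex/em 546/580 nm) read after 90 h culture of PBMC pre-dosed 1 h then stimulated with SEB plus TSST-1, 20 ng/mL each. Gain or loss of signal fitted relative to DMSO.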

[3] = BSK_SAg_Proliferation: Cell Proliferation Assessment in the BioMAP Diversity Plus: SAg Assay (AID 2283095); settings: primary human HUVEC with PBMC;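 also: relative cell number as total protein by SRB absorbance in sub-confluent culture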
How it was run: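 A human primary co-culture of umbilical vein endothelium and blood mononuclear cells receives compound; relative cell number is quantified at 96 h by SRB staining and 560 nm absorbance, with DMSO-referenced bidirectional curve fitting.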

[4] = BSK_SAg_SRB: Viability Assessment in the BioMAP Diversity Plus: SAg Assay (AID 2283096); settings: primary human HUVEC with PBMC;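 also: cells read one day after compound addition; hits may be either gain or loss of signal compared with DMSO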
How it was run: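 SRB absorbance at 560 nm served as the viability read-out. Cells (HUVEC plus peripheral blood mononuclear cells) were TCA-fixed and stained 24 h post-dosing; activity fitted in both directions against DMSO controls.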

[5] = target: Cytochrome P450 3A4 (Homo sapiens) (UniProt P08684); test: NVS_ADME_hCYP3A4: NovaScreen (NVS) CYP450-related Enzyme Activity (ADME) Assay for human CYP3A4 (AID 2283110; active = hit-call score of the fitted dose curve at least 0.9, where 1 is the maximum)
How it was run: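 Compounds screened in duplicate at 10 uM, with follow-up concentration-response for actives, against insect-cell-expressed recombinant enzyme. Activity read by fluorescence 0.33 h after dosing; loss of signal versus acetonitrile control indicates inhibition.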

[6] = read-out: Monokine induced gamma interferon (MIG), CXCL9 (gene 4283); test: BSK_SAg_MIG: BioMAP Diversity Plus: SAg Assay for Monokine induced gamma interferon (MIG) Biomarker Activity (AID 2283092); settings: primary human HUVEC with PBMC; actives raise or lower the signal
How it was run: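 ELISA readout of MIG/CXCL9; primary human umbilical vein endothelial cells co-cultured with peripheral blood mononuclear cells; 24 h post-dose; gain/loss fit vs DMSO baseline.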

[7] = target: human CYP2C9, CYP2C9 (gene 1559) (UniProt P11712); test: NVS_ADME_hCYP2C9: NovaScreen (NVS) CYP450-related Enzyme Activity (ADME) Assay for human CYP2C9 (AID 2283108; active = hit-call score of the fitted dose curve at least 0.9, where 1 is the maximum)
How it was run: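 Fluorescence readout of CYP2C9 activity (SF9-expressed human enzyme) at 0.75 h. The primary screen used 10 uM in duplicate, with concentration-response follow-up for actives; acetonitrile was the negative control.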

[8] = target: Cytochrome P450 2C19 (Homo sapiens) (UniProt P33261); test: NVS_ADME_hCYP2C19: NovaScreen (NVS) CYP450-related Enzyme Activity (ADME) Assay for human CYP2C19 (AID 2283113; active = hit-call score of the fitted dose curve at least 0.9, where 1 is the maximum;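 as to AC50: potency for inhibition seen as loss of fluorescent signal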)
How it was run: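 Fluorescence intensity was measured 1 hour after chemicals were added to insect-cell-derived recombinant CYP2C19 with fluorogenic substrate. Decreased signal versus acetonitrile control was taken as reduced enzyme activity; initial testing used 10 uM in duplicate.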

[9] = target: human CYP2B6, CYP2B6 (gene 1555) (UniProt P20813); test: NVS_ADME_hCYP2B6: NovaScreen (NVS) CYP450-related Enzyme Activity (ADME) Assay for human CYP2B6 (AID 2283101; active = hit-call score of the fitted dose curve at least 0.9, where 1 is the maximum)
How it was run: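 Fluorescence-based enzyme activity of recombinant human CYP2B6, measured 1 h post-dose against acetonitrile vehicle baseline. Screened at a single concentration of 10 uM in duplicate before concentration-response follow-up.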

[10] = target: human CYP1A2, CYP1A2 (gene 1544) (UniProt P05177); test: NVS_ADME_hCYP1A2: NovaScreen (NVS) CYP450-related Enzyme Activity (ADME) Assay for human CYP1A2 (AID 2283102; active = hit-call score of the fitted dose curve at least 0.9, where 1 is the maximum;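 also: potency for inhibition since loss of fluorescence marks reduced CYP1A2 activity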)
How it was run: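 rec. hCYP1A2 (insect cells), cell-free; fluorogenic substrate; 0.5 h; FI read. Baseline = acetonitrile; signal loss = inhibition. 10 uM duplicate primary → conc. series for actives.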

[11] = target: rat CYP2A2, Cyp2a2 (gene 24895) (UniProt P15149); test: NVS_ADME_rCYP2A2: NovaScreen (NVS) CYP450-related Enzyme Activity (ADME) Assay for rat CYP2A2 (AID 2283116; active = hit-call score of the fitted dose curve at least 0.9, where 1 is the maximum)
How it was run: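 Compounds first tested in duplicate at 10 uM, then in singleton concentration series up to 20 uM when over threshold. Activity of the recombinant enzyme read by fluorescence at 0.2 h, normalised to acetonitrile vehicle.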

[12] = target: human CYP19A1, CYP19A1 (gene 1588) (UniProt P11511); test: NVS_ADME_hCYP19A1: NovaScreen (NVS) CYP450-related Enzyme Activity (ADME) Assay for human CYP19A1 (AID 2283098; active = hit-call score of the fitted dose curve at least 0.9, where 1 is the maximum;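 as to AC50: potency for inhibitors seen as loss of fluorescent enzyme signal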)
How it was run: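 Primary testing was in duplicate at a single 10 uM concentration, with actives followed up in concentration-response series. Fluorescence read-out of recombinant enzyme activity at 0.5 h, cell-free. Acetonitrile was the negative-control baseline.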

[13] = target: human CYP2A6, CYP2A6 (gene 1548) (UniProt P11509); test: NVS_ADME_hCYP2A6: NovaScreen (NVS) CYP450-related Enzyme Activity (ADME) Assay for human CYP2A6 (AID 2283099; active = hit-call score of the fitted dose curve at least 0.9, where 1 is the maximum)
How it was run: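 Fluorescent substrate turnover by recombinant CYP2A6 (insect cell source), 0.5 h read. Screen: 10 uM, duplicate; threshold hits (e.g. 30% inhibition) → singleton concentration-response, top 20 uM. Positive and negative controls on every plate.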

[14] = target: human CYP1A1, CYP1A1 (gene 1543) (UniProt P04798); test: NVS_ADME_hCYP1A1: NovaScreen (NVS) CYP450-related Enzyme Activity (ADME) Assay for human CYP1A1 (AID 2283100; active = hit-call score of the fitted dose curve at least 0.9, where 1 is the maximum)
How it was run: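 Recombinant hCYP1A1 + fluorogenic substrate, cell-free; 1 h; fluorescence read. Single-point 10 uM (duplicate) → concentration series, max 20 uM. Acetonitrile negative control.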

Chain of E-selectin (Homo sapiens) (P16581 whole entry, looked up): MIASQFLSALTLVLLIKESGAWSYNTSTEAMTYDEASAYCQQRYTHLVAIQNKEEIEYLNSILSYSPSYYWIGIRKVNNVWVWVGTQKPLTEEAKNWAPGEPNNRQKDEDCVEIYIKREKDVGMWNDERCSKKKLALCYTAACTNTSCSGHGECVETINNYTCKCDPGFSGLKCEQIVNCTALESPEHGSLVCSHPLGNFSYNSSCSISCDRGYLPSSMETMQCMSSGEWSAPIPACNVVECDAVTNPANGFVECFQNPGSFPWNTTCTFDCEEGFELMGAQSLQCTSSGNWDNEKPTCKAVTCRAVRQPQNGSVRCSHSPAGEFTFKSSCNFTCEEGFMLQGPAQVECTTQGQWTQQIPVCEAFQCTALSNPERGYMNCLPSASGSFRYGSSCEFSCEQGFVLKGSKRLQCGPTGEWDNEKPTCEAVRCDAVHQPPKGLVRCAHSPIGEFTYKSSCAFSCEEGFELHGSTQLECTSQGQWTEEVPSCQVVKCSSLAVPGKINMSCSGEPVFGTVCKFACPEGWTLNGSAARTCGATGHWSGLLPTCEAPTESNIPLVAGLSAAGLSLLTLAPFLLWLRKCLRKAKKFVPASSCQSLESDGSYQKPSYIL
Chain of Cytochrome P450 3A4 (Homo sapiens) (P08684 whole entry, looked up): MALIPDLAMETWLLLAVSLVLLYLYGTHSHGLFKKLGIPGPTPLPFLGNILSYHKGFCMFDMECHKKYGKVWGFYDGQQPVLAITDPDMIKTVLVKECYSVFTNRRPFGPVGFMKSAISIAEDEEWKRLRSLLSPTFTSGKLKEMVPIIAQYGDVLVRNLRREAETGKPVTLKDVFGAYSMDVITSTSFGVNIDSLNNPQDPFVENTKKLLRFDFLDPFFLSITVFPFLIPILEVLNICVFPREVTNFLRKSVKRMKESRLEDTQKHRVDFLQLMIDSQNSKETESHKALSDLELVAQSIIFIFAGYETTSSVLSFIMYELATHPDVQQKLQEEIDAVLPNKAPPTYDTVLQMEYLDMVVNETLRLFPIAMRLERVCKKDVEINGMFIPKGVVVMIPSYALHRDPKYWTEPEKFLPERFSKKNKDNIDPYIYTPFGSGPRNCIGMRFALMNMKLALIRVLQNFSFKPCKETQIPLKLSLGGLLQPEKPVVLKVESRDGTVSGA
Chain of human CYP19A1, CYP19A1 (gene 1588) (P11511 whole entry, looked up): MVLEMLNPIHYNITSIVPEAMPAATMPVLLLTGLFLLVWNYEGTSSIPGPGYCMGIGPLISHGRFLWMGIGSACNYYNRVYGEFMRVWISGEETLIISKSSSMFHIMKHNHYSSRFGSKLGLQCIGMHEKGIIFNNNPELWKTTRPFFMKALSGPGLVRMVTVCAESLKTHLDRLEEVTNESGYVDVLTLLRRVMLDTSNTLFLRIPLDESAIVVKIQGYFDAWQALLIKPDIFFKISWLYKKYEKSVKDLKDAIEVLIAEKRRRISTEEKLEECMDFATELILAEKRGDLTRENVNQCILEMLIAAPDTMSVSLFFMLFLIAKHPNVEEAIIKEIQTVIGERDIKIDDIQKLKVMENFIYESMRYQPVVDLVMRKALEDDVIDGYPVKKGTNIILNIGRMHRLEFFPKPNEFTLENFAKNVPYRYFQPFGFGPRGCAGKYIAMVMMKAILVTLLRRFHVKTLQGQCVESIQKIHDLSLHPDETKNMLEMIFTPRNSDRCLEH
Chain of human CYP1A2, CYP1A2 (gene 1544) (P05177 whole entry, looked up): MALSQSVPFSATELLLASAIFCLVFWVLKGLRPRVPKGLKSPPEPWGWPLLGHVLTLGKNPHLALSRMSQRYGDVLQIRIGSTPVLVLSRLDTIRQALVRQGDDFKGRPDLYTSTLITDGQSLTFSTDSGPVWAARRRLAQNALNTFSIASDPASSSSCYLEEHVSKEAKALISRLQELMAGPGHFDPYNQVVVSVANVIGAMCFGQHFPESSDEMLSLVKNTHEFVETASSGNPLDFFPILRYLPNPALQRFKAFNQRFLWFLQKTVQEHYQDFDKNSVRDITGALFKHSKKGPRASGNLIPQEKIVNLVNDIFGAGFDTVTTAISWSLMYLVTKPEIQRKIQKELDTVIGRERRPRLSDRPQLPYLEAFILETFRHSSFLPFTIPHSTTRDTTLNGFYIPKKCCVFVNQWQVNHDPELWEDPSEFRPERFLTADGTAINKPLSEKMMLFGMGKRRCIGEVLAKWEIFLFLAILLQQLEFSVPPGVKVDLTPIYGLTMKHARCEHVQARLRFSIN
Chain of human CYP2C9, CYP2C9 (gene 1559) (P11712 whole entry, looked up): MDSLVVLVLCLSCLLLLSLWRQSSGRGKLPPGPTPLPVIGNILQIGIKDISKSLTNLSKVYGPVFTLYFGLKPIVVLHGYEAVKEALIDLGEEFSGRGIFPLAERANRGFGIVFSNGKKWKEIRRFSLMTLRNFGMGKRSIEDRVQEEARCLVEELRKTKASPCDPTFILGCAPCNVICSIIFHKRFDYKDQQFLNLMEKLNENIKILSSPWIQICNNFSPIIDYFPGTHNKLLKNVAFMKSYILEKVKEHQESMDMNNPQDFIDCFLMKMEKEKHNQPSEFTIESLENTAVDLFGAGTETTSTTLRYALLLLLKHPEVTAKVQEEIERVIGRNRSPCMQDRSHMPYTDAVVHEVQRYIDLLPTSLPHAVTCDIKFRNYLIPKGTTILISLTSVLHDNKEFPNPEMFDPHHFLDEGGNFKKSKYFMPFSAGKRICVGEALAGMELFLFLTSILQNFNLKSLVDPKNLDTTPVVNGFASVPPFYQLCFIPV
Chain of human CYP2B6, CYP2B6 (gene 1555) (P20813 whole entry, looked up): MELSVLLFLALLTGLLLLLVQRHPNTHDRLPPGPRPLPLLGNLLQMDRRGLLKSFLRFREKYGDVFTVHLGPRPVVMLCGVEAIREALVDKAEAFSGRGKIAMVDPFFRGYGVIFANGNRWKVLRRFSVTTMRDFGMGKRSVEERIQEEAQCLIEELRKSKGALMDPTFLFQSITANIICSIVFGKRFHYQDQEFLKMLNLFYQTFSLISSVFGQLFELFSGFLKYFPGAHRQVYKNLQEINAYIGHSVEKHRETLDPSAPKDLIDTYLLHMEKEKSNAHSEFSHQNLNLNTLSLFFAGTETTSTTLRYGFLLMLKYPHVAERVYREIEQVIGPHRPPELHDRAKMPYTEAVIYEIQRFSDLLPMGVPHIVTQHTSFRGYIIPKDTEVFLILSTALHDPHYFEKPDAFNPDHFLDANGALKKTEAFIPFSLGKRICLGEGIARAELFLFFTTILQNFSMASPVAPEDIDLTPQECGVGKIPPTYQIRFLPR
Chain of human CYP1A1, CYP1A1 (gene 1543) (P04798 whole entry, looked up): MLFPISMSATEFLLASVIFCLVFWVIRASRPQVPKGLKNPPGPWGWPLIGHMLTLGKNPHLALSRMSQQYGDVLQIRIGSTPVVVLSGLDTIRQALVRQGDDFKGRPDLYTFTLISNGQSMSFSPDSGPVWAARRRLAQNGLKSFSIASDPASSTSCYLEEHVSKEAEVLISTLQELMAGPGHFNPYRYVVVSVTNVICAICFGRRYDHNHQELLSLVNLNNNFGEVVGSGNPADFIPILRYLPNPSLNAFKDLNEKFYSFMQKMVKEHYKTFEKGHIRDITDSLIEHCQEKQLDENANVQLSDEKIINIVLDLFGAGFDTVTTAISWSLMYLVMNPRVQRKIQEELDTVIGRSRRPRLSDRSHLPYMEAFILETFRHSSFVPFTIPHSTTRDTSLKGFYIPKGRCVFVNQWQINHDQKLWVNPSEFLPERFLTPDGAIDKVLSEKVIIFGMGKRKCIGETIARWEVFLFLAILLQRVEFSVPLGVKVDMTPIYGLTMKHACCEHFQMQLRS
Chain of rat CYP2A2, Cyp2a2 (gene 24895) (P15149 whole entry, looked up): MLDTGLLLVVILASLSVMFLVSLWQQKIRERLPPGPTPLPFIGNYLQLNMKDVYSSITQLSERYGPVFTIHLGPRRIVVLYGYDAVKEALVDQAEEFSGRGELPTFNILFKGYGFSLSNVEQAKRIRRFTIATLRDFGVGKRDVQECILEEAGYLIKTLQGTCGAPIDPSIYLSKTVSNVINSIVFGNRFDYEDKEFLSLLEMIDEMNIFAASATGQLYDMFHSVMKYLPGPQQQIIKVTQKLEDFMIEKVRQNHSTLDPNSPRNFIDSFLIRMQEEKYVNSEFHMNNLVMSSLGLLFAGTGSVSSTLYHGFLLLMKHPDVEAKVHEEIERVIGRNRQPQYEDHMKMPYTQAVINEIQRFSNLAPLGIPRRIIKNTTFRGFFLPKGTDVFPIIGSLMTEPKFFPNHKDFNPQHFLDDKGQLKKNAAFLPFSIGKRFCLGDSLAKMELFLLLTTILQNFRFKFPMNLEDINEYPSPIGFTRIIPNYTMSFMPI
Chain of human CYP2A6, CYP2A6 (gene 1548) (P11509 whole entry, looked up): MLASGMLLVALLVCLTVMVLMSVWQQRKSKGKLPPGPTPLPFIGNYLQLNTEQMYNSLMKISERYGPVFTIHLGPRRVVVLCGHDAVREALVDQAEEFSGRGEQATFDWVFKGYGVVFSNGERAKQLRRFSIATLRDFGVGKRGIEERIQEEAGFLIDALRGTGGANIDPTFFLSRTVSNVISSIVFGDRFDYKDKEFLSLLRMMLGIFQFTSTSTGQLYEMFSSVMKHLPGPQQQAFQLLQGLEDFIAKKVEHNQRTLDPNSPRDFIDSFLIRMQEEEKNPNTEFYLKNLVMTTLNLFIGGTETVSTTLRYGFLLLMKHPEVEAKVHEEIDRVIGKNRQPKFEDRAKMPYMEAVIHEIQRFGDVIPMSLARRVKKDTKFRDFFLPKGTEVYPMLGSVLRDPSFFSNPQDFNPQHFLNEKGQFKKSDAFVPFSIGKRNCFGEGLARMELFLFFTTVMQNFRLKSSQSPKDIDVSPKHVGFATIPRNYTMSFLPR

Cc1occc1C(=O)Nc1ccc(C(=O)N2CCC(F)(F)/C(=C\C(=O)N3CCC(N4CCCCC4)CC3)c3ccccc32)cc1
outcome [1]: inactive
outcome [2]: inactive
outcome [3]: inactive
outcome [4]: inactive
outcome [5]: inactive

CN(C)C(=O)C1(N2CCCCC2)CCN(CC[C@@]2(c3ccc(Cl)c(Cl)c3)CN(C(=O)c3ccccc3)CCO2)CC1
AC50 [1]: 28.3 µM (active)
AC50 [6]: 31.7 µM (active)
AC50 [2]: 15.4 µM (active)
AC50 [3]: 5.91 µM (active)
AC50 [7]: 1.17 µM (active)
AC50 [5]: 0.586 µM (active)
AC50 [8]: 393 nM (active)

CCCCOC(=O)c1ccc(O)cc1
outcome [1]: inactive
outcome [6]: inactive
outcome [2]: inactive
outcome [3]: inactive
AC50 [9]: 4.55 µM (active)
AC50 [10]: 2.4 µM (active)
AC50 [7]: 7.15 µM (active)
AC50 [8]: 7750 nM (active)

CCCCOC(=O)CC(CC(=O)OCCCC)(OC(C)=O)C(=O)OCCCC
outcome [1]: inactive
outcome [6]: inactive
outcome [2]: inactive
outcome [3]: inactive
outcome [7]: inactive
AC50 [8]: 3.7 µM (active) and 9.42 µM (active)
outcome [11]: inactive

CC(C)(O)c1ccc(CNC(=O)c2cccnc2Oc2ccc3nonc3c2)cc1
AC50 [1]: 1.4 µM (active)
outcome [6]: inactive
outcome [2]: inactive
outcome [3]: inactive
AC50 [7]: 13 µM (active)
AC50 [8]: 10900 nM (active)

C[C@]12CC[C@@H]3c4ccc(O)cc4CC[C@H]3[C@@H]1CCC2=O
outcome [1]: inactive
outcome [6]: inactive
outcome [2]: inactive
outcome [3]: inactive

O=C(O)c1ccccc1-n1cc(C(=O)O)c(=O)c2cc(Nc3c(F)cc(F)cc3Cl)c(Cl)cc21
outcome [1]: inactive
outcome [6]: inactive
outcome [2]: inactive
outcome [3]: inactive
outcome [4]: inactive

O=C(O)Cc1cc(I)c(Oc2ccc(O)c(I)c2)c(I)c1
AC50 [1]: 20 µM (active)
outcome [6]: inactive
outcome [2]: inactive
AC50 [3]: 11.8 µM (active)
outcome [12]: inactive
outcome [8]: inactive

NCc1cccc(C2CCN(C(=O)c3ccc(C#Cc4ccccc4F)o3)CC2)c1
AC50 [1]: 23.8 µM (active)
AC50 [6]: 35.1 µM (active)
AC50 [2]: 11.9 µM (active)
AC50 [3]: 7.97 µM (active)
AC50 [13]: 17.9 µM (active)
AC50 [14]: 7.2 µM (active)
AC50 [9]: 5.71 µM (active)
AC50 [10]: 6.43 µM (active)
AC50 [7]: 0.112 µM (active)
AC50 [5]: 10 µM (active)
AC50 [8]: 230 nM (active)

Cc1c2ccccc2c(C)c2c1ccc1ccccc12
AC50 [1]: 5.2 µM (active)
outcome [6]: inactive
AC50 [2]: 34 µM (active)
AC50 [4]: 29.1 µM (active)
AC50 [10]: 4.33 µM (active)
AC50 [8]: 7170 nM (active)

c1ccc2n[nH]nc2c1
outcome [1]: inactive
outcome [6]: inactive
outcome [2]: inactive
outcome [3]: inactive
outcome [4]: inactive

OC12N=C(c3ccccc3)SC1Cc1cc(Cl)ccc12 (stereo not given)
outcome [1]: inactive
outcome [6]: inactive
AC50 [2]: 28.6 µM (active)
AC50 [3]: 25.4 µM (active)
outcome [4]: inactive
AC50 [9]: 3.9 µM (active)
AC50 [10]: 0.814 µM (active)
AC50 [8]: 245 nM (active)

CCCCCCCCOC(=O)c1cc(O)c(O)c(O)c1
AC50 [1]: 16 µM (active)
AC50 [6]: 30.4 µM (active)
AC50 [2]: 27.7 µM (active)
AC50 [3]: 5.52 µM (active)
AC50 [9]: 10.1 µM (active)
AC50 [10]: 4.26 µM (active)
AC50 [7]: 7.75 µM (active)
AC50 [5]: 15.4 µM (active)
AC50 [8]: 5400 nM (active)

Oc1ccc2ccccc2c1
AC50 [1]: 10.8 µM (active)
outcome [6]: inactive
outcome [2]: inactive
outcome [3]: inactive

C[C@]12CC[C@@H]3c4ccc(O)cc4CC[C@H]3[C@@H]1CC[C@H]2O
outcome [1]: inactive
outcome [6]: inactive
outcome [2]: inactive
AC50 [3]: 12.4 µM (active)
AC50 [4]: 12.1 µM (active)
AC50 [12]: 10 µM (active)
outcome [12]: inactive
AC50 [8]: 649 nM (active)

Clc1cc(Cl)c2c(c1)N=C1CCCCCN1C2
outcome [1]: inactive
outcome [6]: inactive
outcome [2]: inactive
outcome [3]: inactive
AC50 [14]: 0.764 µM (active)
AC50 [10]: 2.34 µM (active)

Cc1cc(F)ccc1-c1cc(N2CC[C@@H](O)[C@H]2CO)ncc1N(C)C(=O)C(C)(C)c1cc(C(F)(F)F)cc(C(F)(F)F)c1
AC50 [1]: 10.2 µM (active)
AC50 [6]: 13.1 µM (active)
AC50 [2]: 7.85 µM (active)
AC50 [3]: 5.7 µM (active)
AC50 [4]: 10.8 µM (active)

CC(=O)N1CCN(c2ccc(OC[C@H]3CO[C@](Cn4ccnc4)(c4ccc(Cl)cc4Cl)O3)cc2)CC1
AC50 [1]: 32.4 µM (active)
AC50 [6]: 37.7 µM (active)
AC50 [2]: 33 µM (active)
AC50 [3]: 22.8 µM (active)
AC50 [4]: 24.7 µM (active)
